Laboratory results as given in PubChem BioAssay (NCATS).
Records with an inconclusive call do not appear. Activity calls are given as the source filed them. Unless noted, calls come from the whole dose curve; as a rule, active = well fitted curve in either direction with a large enough effect (not every such curve was filed as active); inconclusive = small, poorly fitted or top-dose-only effect, or another doubt; inactive = flat fitted curve, though single readings scatter.

Target: Lysosomal acid glucosylceramidase (Homo sapiens) (UniProt P04062)
Sequence (P04062 whole entry, looked up): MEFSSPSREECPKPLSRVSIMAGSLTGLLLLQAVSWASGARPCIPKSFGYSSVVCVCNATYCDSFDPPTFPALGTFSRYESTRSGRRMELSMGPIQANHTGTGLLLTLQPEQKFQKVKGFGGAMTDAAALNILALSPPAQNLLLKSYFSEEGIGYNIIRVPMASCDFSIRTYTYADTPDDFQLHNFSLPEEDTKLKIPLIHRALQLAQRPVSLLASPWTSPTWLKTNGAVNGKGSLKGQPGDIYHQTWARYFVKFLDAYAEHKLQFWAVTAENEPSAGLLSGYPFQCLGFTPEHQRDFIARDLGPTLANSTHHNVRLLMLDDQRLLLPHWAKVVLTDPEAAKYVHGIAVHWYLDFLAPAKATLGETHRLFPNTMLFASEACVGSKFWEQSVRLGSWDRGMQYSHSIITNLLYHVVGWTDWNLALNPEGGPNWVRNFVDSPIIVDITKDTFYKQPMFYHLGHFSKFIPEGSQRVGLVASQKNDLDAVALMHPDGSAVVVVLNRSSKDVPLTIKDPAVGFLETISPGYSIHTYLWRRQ
Experiment: Glucocerebrosidase-p2 (AID 348; in the data active = potency below about 10 µM; note: potency is the fitted concentration of half-maximal effect)
Conditions: purified GBA, blue fluorogenic substrate, 40 min
Source text: Beta-glucocerebrosidase catalyzes the hydrolysis of beta-glucocerebroside to glucose and ceramide. The inherited deficiency of beta-glucocerebrosidase results in Gaucher disease, which is characterized by a wide variety of symptoms including hepatosplenomegaly, anemia, thrombocytopenia, bony lesions and bone marrow infiltration with characteristic storage cells, known as Gaucher cells. There are also forms of the disorder affecting the central nervous system. Patients with the same genotypes can manifest with diverse clinical presentations and it is believed that improper folding and trafficking of beta-glucocerbrosidase may contribute to the phenotypes observed.
Low molecular weight molecules, acting as chaperones, may potentially restore trafficking of misfolded beta-glucocerebrosidase from the endoplasmic reticulum to the lysosomes, thereby enhancing functional lysosomal beta-glucocerebrosidase activity.
Using normal beta-glucocerebrosidase, an assay was developed to screen for small molecule inhibitors that could potentially act as molecular chaperones on the mutant forms [developed with NIH investigator Dr. Ellen Sidransky#s laboratory]. Two pro-fluorescent substrates were chosen for two screens against a small molecule library. One beta-glucocerebrosidase assay used Resorufin beta-D-Glucopyranoside (Marker Gene Technology Inc.), generating a red fluorescent product. The second assay used […] fluorescent product. The Km for the Resorufin beta-D-Glucopyranoside and Fluorescein di-beta-D-Glucopyranoside were determined to be 71.2 uM and 855 uM, respectively. The IC50 values of Conduritol B Epoxide, a known glucocerebrosidase inhibitor, were determined to be 87.5 uM and 117 uM, respectively. The use of two difference pro-fluorescent substrates in the screens helped to eliminate false positives. All compounds were screened in a titration series resulting in AC50s (e.g., IC50s or EC50s). […]
Blue fluorescence substrate assay: […]
Read the plate in Viewlux plate reader (Ex=365(10) and Em=440(10)).
With `O=S(=O)(O)c1ccc2cc(N=Nc3cc(S(=O)(=O)O)c4cccnc4c3O)ccc2c1` the Potency was > 11.4 µM (inactive). With `CN(C)c1ccccc1CN1CCCN(Cc2ccccc2N(C)C)C1c1ccncc1` the Potency was > 11.4 µM (inactive). In the case of `NC(=O)c1nnn(Cc2cc(Cl)c(C(=O)c3ccc(Cl)cc3)c(Cl)c2)c1N`, the Potency was > 11.4 µM (inactive).

System: not listed separately
Experiment: AP1 Signaling Pathway (AID 357);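 note: ME-180 reporter cells stimulated with EGF at its EC50 level; % is set by controls: 0 for no effect and ±100 for the full control effect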
Conditions: ME-180 (cervical carcinoma) AP-1-bla reporter, EGF-induced, beta-lactamase ratio, 5 h; series mostly up to 17.2 µM; activity change, negative = inhibition: at the top concentration
Outline: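 Cells are seeded overnight, exposed to compound titrations and an EC50 level of EGF for 5 hours at 37 °C, then loaded with CCF4 dye for 2.5 hours. Beta-lactamase activity under the AP-1 element is read as a blue/green ratio.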
With `NS(=O)(=O)c1cc(Cl)c(Cl)c(S(N)(=O)=O)c1` the “activity change, negative = inhibition” value was -1.94% (inactive). In the case of `CC(NCCc1ccc(O)cc1)C(O)c1ccc(O)cc1` (configuration not stated), the “activity change, negative = inhibition” value was -10.3% (inactive). For `NCC1CCC(C(=O)O)CC1` (configuration not stated), the “activity change, negative = inhibition” value was 5.47% (inactive). In the case of `O=S(=O)(O)c1ccc2cc(N=Nc3cc(S(=O)(=O)O)c4cccnc4c3O)ccc2c1`, the “activity change, negative = inhibition” value was 0.545% [at 7.69 µM] (inactive). In the case of `Cc1cc2nc3c(=O)[nH]c(=O)nc-3n(CC(O)C(O)C(O)CO)c2cc1C` (configuration not stated), the “activity change, negative = inhibition” value was -5.67% (inactive). With `C=C1c2cccc(O)c2C(O)=C2C(=O)[C@@]3(O)C(O)=C(C(N)=O)C(=O)[C@@H](N(C)C)[C@@H]3[C@@H](O)[C@H]12` the “activity change, negative = inhibition” value was 3.14% (inactive). With `CN[C@H]1[C@@H](O[C@@H]2[C@H](O[C@@H]3[C@@H](O)[C@@H](O)[C@@H](N=C(N)N)[C@@H](O)[C@@H]3N=C(N)N)O[C@H](C)[C@@]2(O)C=O)O[C@@H](CO)[C@@H](O)[C@H]1O` the “activity change, negative = inhibition” value was 4.01% (inactive). In the case of `CN(C)c1ccccc1CN1CCCN(Cc2ccccc2N(C)C)C1c1ccncc1`, the “activity change, negative = inhibition” value was 10.5% [at 7.69 µM] (inactive). With `NC(=O)c1nnn(Cc2cc(Cl)c(C(=O)c3ccc(Cl)cc3)c(Cl)c2)c1N` the “activity change, negative = inhibition” value was -14.6% [at 7.69 µM] (inactive).

Target: Cytochrome P450 1A2 (Homo sapiens) (UniProt P05177)
Sequence (P05177 whole entry, looked up): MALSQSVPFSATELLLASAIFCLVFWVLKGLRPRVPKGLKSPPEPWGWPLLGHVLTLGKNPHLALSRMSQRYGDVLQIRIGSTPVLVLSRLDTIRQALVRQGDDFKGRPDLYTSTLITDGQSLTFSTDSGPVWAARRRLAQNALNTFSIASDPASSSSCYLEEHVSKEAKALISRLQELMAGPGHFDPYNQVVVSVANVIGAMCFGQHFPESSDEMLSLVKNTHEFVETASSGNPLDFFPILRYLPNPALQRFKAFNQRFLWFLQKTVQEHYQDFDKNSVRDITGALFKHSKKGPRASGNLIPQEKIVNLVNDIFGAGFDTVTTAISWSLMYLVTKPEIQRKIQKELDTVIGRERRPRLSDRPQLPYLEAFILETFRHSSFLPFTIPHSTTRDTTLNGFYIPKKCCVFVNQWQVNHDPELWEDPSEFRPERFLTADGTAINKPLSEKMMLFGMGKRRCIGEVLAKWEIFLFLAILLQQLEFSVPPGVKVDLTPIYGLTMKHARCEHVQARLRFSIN
Experiment: p450-cyp1a2 (AID 410; calls by dose curve; note: potency is the fitted concentration of half-maximal effect;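 for activity change, negative = inhibition: -100% = full effect of reference inhibitor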)
Conditions: recombinant CYP1A2, luciferin-ME demethylation, luminescence; series mostly up to 25.6 µM; activity change, negative = inhibition: at the top concentration
Outline: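 Luminescent demethylation readout: Luciferin-ME (100uM, equal to Km) turned over by 20nM CYP1A2 for 60 min at room temperature after NADPH regeneration addition, following 10 min compound preincubation. Normalization used 57 uM furafylline as full inhibition.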
With `NS(=O)(=O)c1cc(Cl)c(Cl)c(S(N)(=O)=O)c1` the “activity change, negative = inhibition” value was -15.8% (inactive). With `Cc1cc(NC(=O)Nc2ccc(N(C)C)cc2)c2cc(F)cc(F)c2n1` the Potency was 0.126 µM (active). For `Clc1ccc(COC(Cn2ccnc2)c2ccc(Cl)cc2Cl)c(Cl)c1` (configuration not stated), the Potency was 1.26 µM (active). With `CN(C)CCN(Cc1ccc(Cl)cc1)c1ccccn1` the Potency was 12.6 µM (active). With `NCC1CCC(C(=O)O)CC1` (configuration not stated) the “activity change, negative = inhibition” value was -3.7% (inactive). With `O=S(=O)(O)c1ccc2cc(N=Nc3cc(S(=O)(=O)O)c4cccnc4c3O)ccc2c1` the activity change, negative = inhibition was -18.8% [at 2.29 µM] (inactive). For `CCC(=C(CC)c1ccc(O)cc1)c1ccc(O)cc1`, the Potency was 15.8 µM (active). For `C=C1c2cccc(O)c2C(O)=C2C(=O)[C@@]3(O)C(O)=C(C(N)=O)C(=O)[C@@H](N(C)C)[C@@H]3[C@@H](O)[C@H]12`, the “activity change, negative = inhibition” value was -1.1% (inactive). With `CN[C@H]1[C@@H](O[C@@H]2[C@H](O[C@@H]3[C@@H](O)[C@@H](O)[C@@H](N=C(N)N)[C@@H](O)[C@@H]3N=C(N)N)O[C@H](C)[C@@]2(O)C=O)O[C@@H](CO)[C@@H](O)[C@H]1O` the “activity change, negative = inhibition” value was -0.4% (inactive). For `CN(C)c1ccccc1CN1CCCN(Cc2ccccc2N(C)C)C1c1ccncc1`, the “activity change, negative = inhibition” value was 3.1% [at 11.4 µM] (inactive). With `Cc1ccc(NC(=O)c2cccc(N(C)C)c2)cc1NC(=O)c1ccc(O)cc1` the Potency was 1.26 µM (active). In the case of `NC(=O)c1nnn(Cc2cc(Cl)c(C(=O)c3ccc(Cl)cc3)c(Cl)c2)c1N`, the activity change, negative = inhibition was -2.2% [at 2.29 µM] (inactive).

System: not listed separately
Experiment: NFAT Signaling Pathway (AID 444);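 note: carbachol stimulus at about its EC50 of 1 µM final; % is set by controls: 0 for no effect and ±100 for the full control effect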
Conditions: Jurkat NFAT-bla M1, carbachol, beta-lactamase ratio, 5 h; series mostly up to 17.2 µM; activity change, negative = inhibition: at the top concentration
Outline: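 Read-out: CCF4 FRET ratio (460 nm/530 nm) after 1 h RT dye loading, used for %activity and AC50 from titration series. Cells: Jurkat NFAT-β-lactamase/M1 line, treated with compound plus 1 uM carbachol for 5 h, 37 °C.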
In the case of `NS(=O)(=O)c1cc(Cl)c(Cl)c(S(N)(=O)=O)c1`, the “activity change, negative = inhibition” value was 0.462% (inactive). For `NCC1CCC(C(=O)O)CC1` (configuration not stated), the “activity change, negative = inhibition” value was -7.88% (inactive). In the case of `O=S(=O)(O)c1ccc2cc(N=Nc3cc(S(=O)(=O)O)c4cccnc4c3O)ccc2c1`, the “activity change, negative = inhibition” value was 5.63% [at 7.69 µM] (inactive). For `Cc1cc2nc3c(=O)[nH]c(=O)nc-3n(CC(O)C(O)C(O)CO)c2cc1C` (configuration not stated), the “activity change, negative = inhibition” value was -13.6% (inactive). In the case of `C=C1c2cccc(O)c2C(O)=C2C(=O)[C@@]3(O)C(O)=C(C(N)=O)C(=O)[C@@H](N(C)C)[C@@H]3[C@@H](O)[C@H]12`, the “activity change, negative = inhibition” value was -7.3% (inactive). For `CN[C@H]1[C@@H](O[C@@H]2[C@H](O[C@@H]3[C@@H](O)[C@@H](O)[C@@H](N=C(N)N)[C@@H](O)[C@@H]3N=C(N)N)O[C@H](C)[C@@]2(O)C=O)O[C@@H](CO)[C@@H](O)[C@H]1O`, the “activity change, negative = inhibition” value was -12.9% (inactive). For `CN(C)c1ccccc1CN1CCCN(Cc2ccccc2N(C)C)C1c1ccncc1`, the “activity change, negative = inhibition” value was -14.1% [at 7.69 µM] (inactive). For `NC(=O)c1nnn(Cc2cc(Cl)c(C(=O)c3ccc(Cl)cc3)c(Cl)c2)c1N`, the “activity change, negative = inhibition” value was -20.4% [at 7.69 µM] (inactive).
